About 79,000 compounds went through this panel and 15% of them were active in at least one assay; those are over-represented in the sample as a whole. Activity calls are given as the source filed them. Rule as the data show it: active = growth inhibition above about 70%; inactive = the rest. Where a SMILES comes first, the peptide text is derived from it. The star is where a group is joined. Boc = CC(C)(C)OC(=O)*; OBn = c1ccc(CO*)cc1; Bn = c1ccc(C*)cc1
Assay: NCI Yeast Anticancer Drug Screen. Data for the mlh1 rad18 strain (AID 175)
Conditions: S. cerevisiae mlh1 rad18 strain growth inhibition; at 50.0 µM; active compounds read high
Outline: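 Growth inhibition of the yeast strain was measured after compound exposure and expressed relative to vehicle-treated controls. The strain carries defined defects in DNA damage repair.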

SMILES | growth inhibition
COc1cccc(NC(=O)CC(=O)NN2C(=O)/C(=C/c3ccc(N(CCC#N)CCC#N)cc3)N=C2c2cc([N+](=O)[O-])ccc2Cl)c1 | 14.6% (inactive)
O=Cc1ccc(-c2ccc([N+](=O)[O-])cc2)o1 | 3.6% (inactive)
O=C(N/N=C/c1cc(-c2ccccc2Cl)c(-c2ccccc2Cl)o1)c1ccncc1 | 28.3% (inactive)
O=[N+]([O-])c1cn(CCNc2c3ccccc3nc3ccccc23)cn1 | 16.8% (inactive)
CCOC(=O)CCCc1ccccc1 | -2.25% (inactive)
O=C1c2ccccc2-c2c1c1ccccc1c(=O)n2Cc1ccco1 | -18.9% (inactive)
CCOC(NC(C)=O)C(O)c1ccc(Cl)cc1 (stereo not given) | 18.2% (inactive)
C1CCN(c2nn[nH]n2)CC1 | 0.4% (inactive)
CCN(CC)C(=O)C1CCNCC1 | -7.75% (inactive)
CCCCCC(CCCC)OC(=O)Nc1ccccc1 (stereo not given) | 4.6% (inactive)
O=C(OC(=O)c1cccc(Br)c1)c1cccc(Br)c1 | 1% (inactive)
O=C(COc1ccc(F)cc1)OCCO | -18.9% (inactive)
COc1cc(C)nc2ccc(Cc3ccc4nc(C)cc(OC)c4c3)cc12 | 25.6% (inactive)
O=C(c1nc2ccc(Cl)cc2[nH]c1=O)C(O)c1ccco1 (stereo not given) | -13.2% (inactive)
O=C(Cc1ccccc1)NN1C(=O)C(Cl)C1c1cc(Br)ccc1O (stereo not given) | 15.6% (inactive)
Cc1ccc(NC(=O)Oc2cccc(C(F)(F)F)c2)cc1 | 35.6% (inactive)
CC(C)CC(NC(=O)C(CCC(=O)OCc1ccccc1)NC(=O)OC(C)(C)C)C(=O)NC(COCc1ccccc1)C(=O)NC(Cc1ccccc1)C(=O)O (stereo not given) (Boc-E(OBn)LS(Bn)F-OH; configuration not given here) | -10.8% (inactive)
OC1COC2CC(Nc3ccccn3)OC12 (stereo not given) | -13.6% (inactive)
CC(C)CCCC(C)C1CCC2(C)C3CCC(C(C)O)C(C)(CCCO)C3CCC12C (stereo not given) | 55.9% (inactive)
CC(C)CCC[C@@H](C)[C@H]1CC[C@H]2[C@@H]3CC[C@H]4C[C@@H](CCC=C(c5cc(Cl)c(O)c(C(=O)O)c5)c5cc(Cl)c(O)c(C(=O)O)c5)CC[C@]4(C)[C@H]3CC[C@]12C | -1.75% (inactive)

SMILES | growth inhibition
BrC1=NOC2c3cccc4cccc(c34)C12 (stereo not given) | 22.8% (inactive)
O=C(O)Cc1ccc(Oc2ccc(CC(=O)O)cc2)cc1 | 0.55% (inactive)
CCN(CC)C1Oc2cc3c(cc2C(c2cccc(OC)c2OC)C1C)OCO3 (stereo not given) | 63.3% (inactive)
CC(=O)OCC(C)CCC(C)COC(C)=O (stereo not given) | -31.6% (inactive)
NC(N)=NS(=O)(=O)c1ccc(Nc2c3ccccc3nc3c(C(=O)NNCCO)cccc23)cc1 | -1.65% (inactive)
Nc1on(C(=O)c2ccccc2)c(=O)c1Cc1ccccc1 | -2.1% (inactive)
O=C(O)C1Cc2c([nH]c3ccccc23)C=N1 (stereo not given) | 33.8% (inactive)
O=C(Nc1ccc(S(=O)(=O)/N=c2\ncccn2C(=O)C(C(F)(F)F)C(F)(F)F)cc1)C(C(F)(F)F)C(F)(F)F | -26.8% (inactive)
COc1c(C)cc(Cc2ccc3c(c2)OCO3)cc1C | -5.3% (inactive)
O=[N+]([O-])c1ccc2cccc3c2c1CC3 | 22.6% (inactive)
CN1C(c2ccccc2)=C(C#N)C(=O)CC(c2ccccc2)N1C (stereo not given) | 21.2% (inactive)
C(/C=N/NC1=NCCCCN1)=N\NC1=NCCCCN1 | -11.2% (inactive)
COCC(C)OC(=O)c1ccccc1Cl (stereo not given) | 24.3% (inactive)
CC1(C)COC(c2cc(Br)ccc2Br)=N1 | 1.35% (inactive)
CCOCC1OCCCO1 | 7.15% (inactive)
COc1ccc(C(O)C(C)C(O)(C(F)(F)F)C(F)(F)F)cc1 (stereo not given) | 90% (active)
COC(=O)C(CC(=O)Nc1ccc(Cl)c(Cl)c1)C(=O)C(=O)Nc1ccc(Cl)c(Cl)c1 (stereo not given) | -10.7% (inactive)
O=C1CCCC/C(=C/c2ccccc2)N1 | 7.85% (inactive)
Cc1cc(O)cc(O)c1C(=O)O[C@]1(C)C(=O)C=C2C=C(/C=C/C(=O)O)OC=C2C1=O | -3.9% (inactive)
Cc1cccc(C)c1NC(=O)Nc1cccc(Cl)c1 | -0.8% (inactive)

Reference: PubChem BioAssay (NCI)
